Experimental data from PubChem BioAssay AID1159580 (chemical genetic matrix, 2015).
Several values for one entry are separate records, joined by “and”; a condition that tells them apart may be missing. Equal entries are not always repeated. Out of some 5,500 compounds screened, about 2,000 (36%) were called active. Another 18% or so got no clear call; they are omitted. Rule as the data show it: active = normalized growth mostly below about 0.91 (no sharp cut-off); inconclusive = no clear call, values can overlap the other calls; inactive = mostly above about 0.92. The list shows a part of the results.

Test: chemical genetic growth profiling, strain panel (AID 1159580);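 also: tested at 20 µM; growth read once vehicle control cultures reached saturation at 30 °C; 1 = growth at the plate median or of vehicle wells; lower values mean less growth of the strain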
Conditions: S. cerevisiae deletion strains, growth OD

Measured: normalized growth

COC(=O)C1[C@H]2C[C@H]3c4[nH]c5ccccc5c4CCN3C[C@@H]2CC[C@@H]1O (some centres not stated)
inactive: locus YAL013W, strain DEP1, stronger effect = lower value 1.02 | locus YAL021C, strain ccr4, stronger effect = lower value 0.991 | locus YAL026C, strain drs2, stronger effect = lower value 0.981 | locus YAL030W, strain snc1, stronger effect = lower value 0.976 | locus YBL061C, strain skt5, stronger effect = lower value 0.982 | locus YBR009C, strain hhf1, stronger effect = lower value 0.978 | locus YBR021W, strain FUR4, stronger effect = lower value 1.01 | locus YBR023C, strain chs3, stronger effect = lower value 0.964 | locus YBR171W, strain sec66, stronger effect = lower value 0.96 | locus YBR229C, strain ROT2, stronger effect = lower value 1 | locus YBR231C, strain swc5, stronger effect = lower value 0.965 | locus YBR279W, strain paf1, stronger effect = lower value 0.962 | locus YCL011C, strain gbp2, stronger effect = lower value 0.954 | locus YCL016C, strain dcc1, stronger effect = lower value 0.973 | locus YCL029C, strain bik1, stronger effect = lower value 1.03 | locus YCL061C, strain MRC1, stronger effect = lower value 0.976 | locus YCL069W, strain vba3, stronger effect = lower value 0.981 | locus YCR088W, strain abp1, stronger effect = lower value 0.977 | locus YDL005C, strain med2, stronger effect = lower value 0.971 | locus YDL035C, strain GPR1, stronger effect = lower value 1.02 | locus YDL040C, strain nat1, stronger effect = lower value 0.974 | locus YDL074C, strain BRE1, stronger effect = lower value 1.05 | locus YDL101C, strain DUN1, stronger effect = lower value 1.01 | locus YDL134C, strain PPH21, stronger effect = lower value 1.02 | locus YDL185W, strain tfp1, stronger effect = lower value 1.02 | locus YDL192W, strain arf1, stronger effect = lower value 1.02 | locus YDR001C, strain nth1, stronger effect = lower value 0.964 | locus YDR069C, strain doa4, stronger effect = lower value 0.954 | locus YDR101C, strain arx1, stronger effect = lower value 1.01 | locus YDR137W, strain rgp1, stronger effect = lower value 0.945 | locus YDR150W, strain NUM1, stronger effect = lower value 1.01 | locus YDR159W, strain sac3, stronger effect = lower value 0.925 | locus YDR162C, strain NBP2, stronger effect = lower value 1.01 | locus YDR195W, strain ref2 0.943 | locus YDR297W, strain sur2, stronger effect = lower value 0.979 | locus YDR318W, strain mcm21, stronger effect = lower value 1.03 | locus YDR334W, strain swr1, stronger effect = lower value 0.946 | locus YDR335W, strain msn5, stronger effect = lower value 0.97 | locus YDR388W, stronger effect = lower value 1.02 | locus YDR392W, strain spt3, stronger effect = lower value 1.01 | locus YDR502C, strain sam2, stronger effect = lower value 1.01 | locus YEL003W, strain gim4, stronger effect = lower value 0.97 | locus YEL037C, strain rad23, stronger effect = lower value 0.979 | locus YEL061C, strain CIN8 (second series), stronger effect = lower value 0.962 | locus YEL061C, strain CIN8, stronger effect = lower value 1.01 | locus YER015W, strain faa2, stronger effect = lower value 0.983 | locus YER016W, strain bim1, stronger effect = lower value 0.982 | locus YER110C, stronger effect = lower value 1.01 | locus YER111C, strain swi4, stronger effect = lower value 0.986 | locus YER155C, strain BEM2 (second series), stronger effect = lower value 0.945 | locus YER155C, strain BEM2, stronger effect = lower value 1.01 | locus YER167W, strain BCK2, stronger effect = lower value 1.01 | locus YFR010W, strain ubp6, stronger effect = lower value 0.952 | locus YGL078C, strain dbp3, stronger effect = lower value 1.01 | locus YGL086W, strain mad1, stronger effect = lower value 1 | locus YGL167C, strain pmr1, stronger effect = lower value 0.944 | locus YGL173C, strain kem1, stronger effect = lower value 0.989 | locus YGL227W, strain vid30, stronger effect = lower value 0.962 | locus YGL240W, strain doc1, stronger effect = lower value 0.954 | locus YGL248W, strain PDE1, stronger effect = lower value 1.01 | locus YGL253W, strain hxk2, stronger effect = lower value 0.975 | locus YGR078C, strain PAC10, stronger effect = lower value 1.03 | locus YGR135W, strain pre9, stronger effect = lower value 1.01 | locus YGR229C, strain SMI1, stronger effect = lower value 1.01 | locus YGR252W, strain gcn5, stronger effect = lower value 0.976 | locus YHR013C, strain ard1, stronger effect = lower value 0.979 | locus YHR027C, strain rpn1, stronger effect = lower value 0.972 | locus YHR030C, strain SLT2, stronger effect = lower value 1.02 | locus YHR079C, strain IRE1 (second series), stronger effect = lower value 1.02 | locus YHR079C, strain IRE1, stronger effect = lower value 1.02 | locus YHR094C, strain hxt1, stronger effect = lower value 1.01 | locus YHR129C, strain ARP1, stronger effect = lower value 0.999 | locus YHR142W, strain chs7, stronger effect = lower value 0.983 | locus YHR200W, strain rpn10, stronger effect = lower value 1.02 | locus YIL066C, strain RNR3, stronger effect = lower value 1.02 | locus YIL073C, strain SPO22, stronger effect = lower value 1.05 | locus YIL125W, strain kgd1, stronger effect = lower value 1.01 | locus YIR030C, strain dcg1, stronger effect = lower value 1.02 | locus YJL092W, strain hpr5, stronger effect = lower value 0.982 | locus YJL095W, strain BCK1 (second series), stronger effect = lower value 0.981 | locus YJL095W, strain BCK1, stronger effect = lower value 1.05 and 1.01 | locus YJL115W, strain asf1, stronger effect = lower value 0.966 | locus YJL129C, strain trk1, stronger effect = lower value 0.977 | locus YJL134W, strain LCB3, stronger effect = lower value 1.01 | locus YJL154C, strain vps35, stronger effect = lower value 0.964 | locus YJL164C, strain tpk1, stronger effect = lower value 1 | locus YJL166W, strain qcr8, stronger effect = lower value 0.953 | locus YJL168C, strain set2, stronger effect = lower value 1.02 | locus YJL187C, strain SWE1 (second series), stronger effect = lower value 1.03 | locus YJL187C, strain SWE1, stronger effect = lower value 0.98 | locus YJR043C, strain POL32, stronger effect = lower value 1.02 | locus YJR066W, strain TOR1, stronger effect = lower value 1.02
